D2 ag-1: HTS Assay for Allosteric Agonists of the Human D2 Dopamine Receptor: Primary Screen for Agonists; activation, % at 2 µM; D(2) dopamine receptor (Homo sapiens), P14416; 340,000 compounds, 0.53% hits; HEK293 T-REx D2 cells, calcium flux agonist mode;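 active = activation over 3 SD above normal in the single-dose calcium agonist read, cut at about 30% in these data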
Target sequence (P14416 whole entry, looked up): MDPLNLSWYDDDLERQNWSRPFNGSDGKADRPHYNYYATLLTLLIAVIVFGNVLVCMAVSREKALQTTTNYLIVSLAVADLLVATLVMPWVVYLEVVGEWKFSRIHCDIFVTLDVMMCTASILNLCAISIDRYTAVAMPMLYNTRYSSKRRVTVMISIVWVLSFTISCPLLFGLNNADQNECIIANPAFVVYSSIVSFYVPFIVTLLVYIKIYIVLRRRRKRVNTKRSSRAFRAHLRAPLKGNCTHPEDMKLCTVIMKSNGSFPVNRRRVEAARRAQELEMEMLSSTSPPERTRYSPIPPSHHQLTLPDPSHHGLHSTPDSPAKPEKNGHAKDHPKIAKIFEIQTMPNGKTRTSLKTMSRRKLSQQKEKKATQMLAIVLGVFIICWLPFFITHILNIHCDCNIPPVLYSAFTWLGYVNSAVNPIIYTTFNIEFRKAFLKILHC
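Tetracycline-induced HEK293 Trex cells with D2 receptor force-coupled to calcium signaling, plated overnight at 30 C and loaded with no-wash calcium dye. Calcium flux read kinetically for 180 s after compound addition; responses flag agonists.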
D2 PAM-1: HTS Assay for Positive Allosteric Modulators of the Human D2 Dopamine Receptor: Primary Screen for Potentiators; HEK293 T-REx D2, calcium flux, EC20 dopamine potentiation; potentiation, % at 10 µM; 340,000 compounds, 0.34% hits;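 active = potentiation over 3 SD above the plate norm, cut at about 30% in these data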
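Cells plated with tetracycline inducer and held overnight at 30 C; calcium dye loaded 30–90 min at room temperature; baseline taken, compound added and read 180 s; EC20 dopamine then added and read 180 s.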
D2 antagonist: HTS Assay for Allosteric Antagonists of the Human D2 Dopamine Receptor: Primary Screen for Antagonists | D(2) dopamine receptor (Homo sapiens), P14416 | HEK293 TREx D2 cells, calcium flux, dopamine EC80 | inhibition, % at 10 µM | 340,000 compounds, 2% hits; in the data active = inhibition above about 30%; inactive = below that, where a call was filed
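Measurement of antagonist activity uses fluorescent calcium dye in inducible HEK293 T-REx D2 cells: 10 s baseline, compound addition with 180 s read, EC80 dopamine addition with a further 180 s read.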
D2 PAM-2: Beta-Arrestin HTS for Positive Allosteric Modulators of the Human D2 Dopamine Receptor: Potentiators; D(2) dopamine receptor (Homo sapiens), P14416; DiscoveRx D2 beta-arrestin cells, luminescence, 90 min; 100% = 57 uM dopamine signal; potentiation, % (test concentration not listed); 360,000 compounds, 0.23% hits; in the data active = potentiation above about 50%; inconclusive = mostly about 30% to 49%
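PathHunter D2 cells, attached overnight at 37 deg C, received compound in DMSO plus dopamine at EC20 (50 nM final) for 90 min at 37 deg C. Beta-arrestin recruitment was read as luminescence after 1 h with detection reagent at ambient temperature.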
D2 ag-2: Beta-Arrestin HTS for Positive Allosteric Modulators of the Human D2 Dopamine Receptor: Agonists. DiscoveRx PathHunter D2 beta-arrestin, luminescence, 90 min; 100% = 57 uM dopamine signal. activation, % (concentration not given with the values). 360,000 compounds, 0.084% hits. D(2) dopamine receptor (Homo sapiens), P14416; in the data active = activation above about 40%; inconclusive = between about 15% and that limit
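DiscoveRx PathHunter D2 beta-arrestin cells (2,100/well) attached overnight, then compound-stimulated 90 min at 37 C in HBSS/10 mM HEPES/0.1% Tween-20 buffer; beta-galactosidase complementation read by luminescence after 1 h at ambient temperature. Dopamine 57 uM final (EC100) as control.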
A number is an active result; - = inactive; ? = inconclusive; . = not tested or not shown; ! = a repeat was not active. In the library only some 2.4% were active in any assay of this set; here they are far more common.

SMILES	D2 ag-1	D2 PAM-1	D2 antagonist	D2 PAM-2	D2 ag-2
CC(=O)c1c(N2CCCC2)[nH]c(-c2ccccc2)nc1=S	-	-	-	-	-
Cc1ccc(-c2nn(-c3ccccc3)cc2CO)cc1	-	-	-	-	-
Cc1ccc(NC(=O)CCCn2c(=O)oc3ccccc32)c(O)c1	-	-	-	-	-
CN1C2CCC1CC(OC(c1ccccc1)c1ccccc1)C2 (stereo not drawn)	-	-	36	-	-
O=C(Nc1ccc(S(=O)(=O)NC2=NCCCCC2)cc1)c1ccc([N+](=O)[O-])s1	-	-	-	68.0	-
Cc1sc(NC(=O)c2ccco2)c(CN2CCN(c3ccc(F)cc3)CC2)c1C	-	-	33	-	-
CC(C)CCNC(=O)CN1C(=O)COc2ccc(S(=O)(=O)N3CCOCC3)cc21	-	-	.	.	.
Cc1ccc(-c2nc3ccc([N+](=O)[O-])cc3[nH]2)cc1	-	-	45	-	-
COc1ccc(/C(O)=C2/C(=O)C(=O)N(c3ccccn3)C2c2ccc(OC)c(OC)c2)cc1 (stereo not drawn)	-	-	-	-	-
O=[N+]([O-])c1ccc(Cl)c(S(=O)(=O)Nc2cccc(-c3ccc(N4CCOCC4)nn3)c2)c1	-	-	34	-	-
COc1ccc(CNC(=O)C2CCCN(S(=O)(=O)c3ccc(-n4cnnn4)cc3)C2)cc1 (stereo not drawn)	-	-	36	-	-
O=C(CSc1nnc(-c2ccccc2)n1CC1CCCO1)N1CCCC1 (stereo not drawn)	-	32	-	-	-
Oc1ccc(N2CCN(c3ncnc4sc5c(c34)CCC5)CC2)cc1	-	-	-	68.3	-
CCOc1ccccc1N1CCN(C(=O)c2ccc(-c3ccc(OC(C)=O)cc3)cc2)CC1	-	-	30.7	-	-
O=C1CC(c2nc3ccccc3[nH]2)CN1c1cccc(C(F)(F)F)c1 (stereo not drawn)	-	-	32.9	-	-
COc1ccc(OCC(=O)N/N=C(/C)Cc2ccccc2)cc1	-	-	31.6	-	-
CSCCC(NC(=O)c1ccco1)C(=O)OC(C)C(=O)NC(=O)NC1CCCCC1 (stereo not drawn)	-	.	49	-	-
Nc1ccc2ncccc2c1N	.	.	.	-	-
COc1ccc2c(c1)CCc1sc(NC(=O)c3ccco3)nc1-2	-	30	-	-	-
O=C(CCN1C(=O)CSc2ccccc21)Nc1ccc(OC(F)(F)F)cc1	-	-	51	-	-
CC(C)Cn1c(CCCNC(=O)c2ccc(F)cc2)nc2ccccc21	-	-	31	-	-
CCC(=O)NC1CC2CCCC(C1)N2Cc1ccc(C)cc1 (stereo not drawn)	-	-	93	-	-
O=C1CCCC/C1=C\Nc1ccc(O)cc1	-	-	-	-	-
COc1ccc(S(=O)(=O)NC2CCCC2)cc1Br	-	-	31	-	-
Cc1ccc(NC(=O)COc2ccc(-n3cnnn3)cc2)cc1C	-	-	42	-	-
SMILES	D2 ag-1	D2 PAM-1	D2 antagonist	D2 PAM-2	D2 ag-2
COC(=O)c1ccccc1NC(=O)Cn1c(=O)n(CCCCC(=O)NCc2ccc3c(c2)OCO3)c(=O)c2ccccc21	-	-	.	.	.
O=C1N/C(=N\S(=O)(=O)c2ccccc2)S/C1=C\c1cc([N+](=O)[O-])ccc1O	33	-	-	-	-
COc1ccc(-n2c(O)c(/C=N/NS(=O)(=O)c3cc(C)ccc3C)c3ccccc3c2=O)cc1OC	41.4	-	-	-	-
CCN(CC)CCCNC(=O)CSc1nc2nc(C)c(Cc3ccccc3C)c(C)n2n1	-	-	.	.	.
Cc1ccc(-c2csc(N/N=C/c3ccco3)n2)c(C)c1	-	-	-	56	-
C=CCOC(=O)c1cc(-c2ccc(/C=C3\C(=O)NC(=O)C(C#N)=C3C)o2)ccc1Cl	-	-	-	-	-
CCCCC(=O)NC1CC(=O)N(c2ccc3c(c2)OCCO3)C1 (stereo not drawn)	-	-	.	.	.
COCCNc1nc(NCC2CCCCC2)c2sc(-c3ccccc3)cc2n1	.	.	.	-	?
COc1ccc(N2C(N)=NC(N)=NC2(C)C)cc1	-	31	-	-	-
CCOC(=O)c1ccc(NS(=O)(=O)c2cc(-c3onc(C)c3C)ccc2C)cc1	-	-	.	.	.
Cc1ccc(Nc2cnn(C34CC5CC(CC(CC(=O)O)(C5)C3)C4)c(=O)c2Cl)c(Cl)c1	-	-	-	-	-
O=C(NC1CC2CCCC(C1)N2Cc1ccccc1)C1CCCCC1 (stereo not drawn)	-	-	-	-	-
Cn1nc(C(=O)OCC(=O)Nc2ccc(F)cc2Cl)c2ccccc2c1=O	.	.	.	-	-
Cc1[nH]nc2c1C(c1ccc(F)cc1)C1=C(CC(C)(C)CC1=O)N2 (stereo not drawn)	-	30	-	-	-
O=C(NC1CCN(Cc2ccccc2)CC1)C12CC3CC(CC(C3)C1)C2	-	-	32.0	-	-
Cc1ccc(-c2cc(C(=O)O)c3cc(Br)ccc3n2)s1	-	-	31!	-	-
CC12CCC(=O)N1C(C(=O)N1CCN(c3ccccc3)CC1)CS2 (stereo not drawn)	-	-	-	-	-
CN(O)/C=C1\C(=O)Nc2ccccc21	-	-	-	131	-
CN(CC(=O)Nc1ccc(Cl)c(C(F)(F)F)c1)C(=O)c1cccs1	-	-	-	-	-
Cc1cc(C)c(C)c(OCCCCN(C)Cc2ccccc2)c1	-	-	31	-	-
CN(Cc1ccccc1)S(=O)(=O)c1ccc(NC(=O)c2cc(=O)c3ccccc3o2)cc1	-	-	.	.	.
Cc1cccc(-c2nnn3c2nc(NCc2ccc4c(c2)OCO4)c2ccccc23)c1	-	-	.	.	.
COc1ccccc1N1CCN(CCCNc2cc(=O)n(C)c(=O)n2C)CC1	57.9	-	64.1	-	-
COc1ccccc1NC(=O)CSc1nc2ccccc2nc1N1CC(C)OC(C)C1 (stereo not drawn)	-	-	-	-	-
COc1ccc(C(=O)Nc2nnc(C)s2)cc1S(=O)(=O)N1CCOCC1	-	-	-	-	-

Source: PubChem BioAssay
